PubChem BioAssay AID1159580 (chemical genetic matrix, 2015)
Out of some 5,500 compounds screened, about 2,000 (36%) were called active. Roughly 18% stayed inconclusive and do not appear here. Cut-off read from the data, not from the text of the source: active = normalized growth mostly below about 0.91 (no sharp cut-off); inconclusive = no clear call, values can overlap the other calls; inactive = mostly above about 0.92. The list shows a part of the results.

Assay: chemical genetic growth profiling, strain panel (AID 1159580);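 note: tested at 20 µM; growth read once vehicle control cultures reached saturation at 30 °C; 1 = growth at the plate median or of vehicle wells; lower values mean less growth of the strain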
Details: S. cerevisiae deletion strains, growth OD

Measured: normalized growth

COc1ccccc1CNCCCCCCNCCCCCCCCNCCCCCCNCc1ccccc1OC
inactive: locus YAL040C, strain CLN3, hits give low values 1.01 | locus YCL061C, strain MRC1 (second series), hits give low values 0.96 | locus YDR363W, strain ESC2, hits give low values 0.906 | locus YER002W, strain NOP16, hits give low values 1.03 | locus YNL153C, strain GIM3, hits give low values 0.942 | locus YNL175C, strain NOP13, hits give low values 0.992 | locus YNL197C, strain WHI3, hits give low values 1.03 | locus YNL224C, strain SQS1, hits give low values 1.03 | locus YOR083W, strain WHI5 (second series), hits give low values 0.875 | locus YPL241C, strain CIN2, hits give low values 0.96
